Rows were chosen to be rich in hits. Some 0.31% of all compounds tested hit in one or more screens of this group.
TRPV1 PAM – HTS Assay for Compounds that Act as Potentiators of the Vanilloid Receptor 1; AID 540277, 2011; hit rate 0.02% among 320,000; potentiation, % at 8.33 µM; TRPV1-expressing cells, Fluo-8 calcium influx, capsaicin EC20 potentiation; Transient receptor potential cation channel subfamily V member 1 (Homo sapiens), Q8NER1; in the data active means potentiation above about 80%; inconclusive means between about 30% and that limit; further: 0% is about no effect
Target sequence (Q8NER1 whole entry, looked up): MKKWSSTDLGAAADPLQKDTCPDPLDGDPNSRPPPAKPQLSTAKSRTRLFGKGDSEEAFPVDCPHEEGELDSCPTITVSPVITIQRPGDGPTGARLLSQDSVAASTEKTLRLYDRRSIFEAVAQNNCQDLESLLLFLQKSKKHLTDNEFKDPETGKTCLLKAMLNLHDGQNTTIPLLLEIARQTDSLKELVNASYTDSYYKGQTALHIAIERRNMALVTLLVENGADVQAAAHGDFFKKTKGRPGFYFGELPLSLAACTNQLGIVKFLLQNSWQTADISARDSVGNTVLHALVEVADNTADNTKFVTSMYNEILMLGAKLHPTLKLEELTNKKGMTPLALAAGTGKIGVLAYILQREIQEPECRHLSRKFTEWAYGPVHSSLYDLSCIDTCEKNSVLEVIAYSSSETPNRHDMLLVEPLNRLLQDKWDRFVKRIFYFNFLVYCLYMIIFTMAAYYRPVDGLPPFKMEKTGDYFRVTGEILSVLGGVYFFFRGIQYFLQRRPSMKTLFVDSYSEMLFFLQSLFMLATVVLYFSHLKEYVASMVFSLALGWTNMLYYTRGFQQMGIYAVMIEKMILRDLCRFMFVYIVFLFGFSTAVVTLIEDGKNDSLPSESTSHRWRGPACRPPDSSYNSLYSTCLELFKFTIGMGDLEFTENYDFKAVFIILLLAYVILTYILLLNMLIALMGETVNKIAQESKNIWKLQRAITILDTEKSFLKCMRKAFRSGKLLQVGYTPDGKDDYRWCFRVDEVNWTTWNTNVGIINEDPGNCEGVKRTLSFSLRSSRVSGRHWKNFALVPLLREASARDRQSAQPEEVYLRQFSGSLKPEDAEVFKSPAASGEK
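Fluo-8 calcium influx in TRPV1-expressing cells, kinetic read (ex 480/em 520 nm). Compound added and read 3 min for agonist activity, followed by capsaicin at EC20 final and 2 min further read for enhancement.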
TRPML1 ag – qHTS for Agonists of the Human Mucolipin Transient Receptor Potential 1 (TRPML1); TRPML1-expressing cells, Ca2+ dye fluorescence, FDSS; activation, % (test concentration not listed); hit rate 0.12% among 410,000; in the data active means activation above about 50%; inconclusive means mostly about 30% to 49%; further: 0% is about no effect
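Tet-induced TRPML1-DL cells, 1,500 per well, cultured overnight, were loaded with a no-wash Ca2+ dye for 45–90 min. Calcium fluorescence was recorded on the FDSS for 110 s after compound addition, before the EC80 agonist (4 uM 54-4) was added.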
TRPV1 ag – HTS Assay for Compounds that Act as Agonists of the Vanilloid Receptor 1; Transient receptor potential cation channel subfamily V member 1 (Homo sapiens), Q8NER1; TRPV1-expressing cells, Fluo-8 calcium influx, agonist mode; activation, % at 8.33 µM; hit rate 0.19% among 320,000; AID 540275, 2011; in the data active means activation above about 80%; inconclusive means between about 30% and that limit; further: 0% is about no effect
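TRPV1-expressing cells were cultured overnight at 35.5C and loaded with Fluo-8 calcium dye for 40 to 90 min at room temperature. After a 10 s baseline, compound was added and calcium influx was read kinetically for 3 min (ex 480/em 520 nm).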
TRPML1 blocker – qHTS for Inhibitors of the Human Mucolipin Transient Receptor Potential 1 (TRPML1) | Mucolipin-1 (Homo sapiens), Q9GZU1 | TRPML1-inducible cells, Ca2+ dye fluorescence, FDSS; hits give low values; inhibition of EC80 agonist-evoked calcium signal | activity change, negative = inhibition, % (test concentration not listed) | hit rate 0.02% among 390,000; in the data active means activity change below about -50%; inconclusive means between about -30% and that limit;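 further: stimulus is agonist 54-4 at its EC80 concentration; on the % scale 0 is the no-effect control and ±100 the full control effect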
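Calcium fluorescence in TRPML1-DL cells induced overnight with Tet: a 110 s read after compound pin addition, then a 110 s antagonist read after challenge with 54-4 at 4 uM final (EC80).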
Starred values were filed as active, the others as inactive; u = inconclusive; x = not tested or not shown.

SMILES | TRPV1 PAM | TRPML1 ag | TRPV1 ag | TRPML1 blocker
O=C(CSc1ncccc1C(=O)Oc1ccccc1Cl)Nc1ccc(C(F)(F)F)cc1Cl | x | 0 | x | 3
Cc1ccc(C)c(NC(=O)c2ccc3c(c2)CCCN3S(C)(=O)=O)c1 | x | 0 | x | -16
CC(C)(C)n1nnnc1C(c1ccccc1F)N(Cc1ccco1)CC1CCCO1 (centres undefined) | -9 | 66* | u | 3
Cc1noc(C)c1C(=O)N1CCC1(C)C(=O)NS(=O)(=O)c1ccc(Cl)cc1 (centres undefined) | x | -1 | x | 57
COc1cc(Cl)c(C)cc1NC(=O)c1cnc(N2CCCCC2)c2ccccc12 | x | 69* | x | -15
CCCCNC(=S)N1CCN(C(c2ccccc2)c2ccccc2)CC1 | 7 | 1 | 81* | 22
O=C(NCc1ccncc1)Nc1ccc(Cl)cc1Cl | -30 | 0 | u | 39
CC(=O)Nc1nc2c(ccc3ccccc32)s1 | 17 | 0 | -4 | 2
CC(C)c1ccc(N=Cc2c(O)c3ccccc3oc2=O)cc1 | -7 | x | 83* | x
Nc1ccc2nc3c(=O)n(C4CCCCC4)c(=O)[nH]c3nc2c1 | -10 | 80* | u | -10
COc1cc(CNC(=O)c2ccc(NC(=O)N3CCCCc4ccccc43)cc2)cc(OC)c1OC | x | 1 | x | -5
COC(=O)CCCC1=CC2=CC(=O)C(C)(OC(=O)c3cccs3)C(=O)C2=CN1CCc1ccccn1 (centres undefined) | u | 0 | 0 | -4
COc1ccc(-n2nc(C(=O)NCC(=O)NCCCN3CCCCCC3)c3ccccc3c2=O)cc1Cl | 81* | 0 | -2 | -10
Cc1cc(C)nc(/N=C(\N)Nc2ccc(SC(F)F)cc2)n1 | -22 | 54* | 16 | -13
CCC(=Nc1ccccc1)C1=C(O)CCCC1=O | 0 | 0 | -3 | 2
Nc1ccc(/C=C/c2ccnc3ccccc23)cc1 | x | 8 | x | x
CC(=O)/C=C/c1ccc2c(c1)S(=O)(=O)N(C1CCCC1)[C@H]2CC(C)=O | x | 0 | x | x
CCC(c1nnnn1Cc1cccs1)N1CCN(c2nc3ccccc3s2)CC1 (centres undefined) | 20 | 13 | 0 | 3
COc1ccccc1C(=O)NC(=S)NNC(=O)c1sc2ccccc2c1Cl | -17 | 51* | 15 | 1
S=c1[nH]nc(-c2ccccn2)n1/N=C/c1ccc(Br)s1 | 5 | 78* | -1 | -30
O=C(/C=C/c1ccc(F)cc1)Nc1ccc2[nH]c(=O)[nH]c2c1 | 0 | 0 | 83* | 8
Cc1nc(Nc2ccc3c(c2)OCCO3)c2oc3ccccc3c2n1 | -3 | -1 | 82* | 7
COc1ccc(OC)c(-c2c3cc(O)c(=O)cc-3oc3cc(O)c(O)cc23)c1 | -7 | 147* | 14 | 1
Cc1ccc(NC(=O)N2CCN(c3ccc(Cl)c(Cl)c3)CC2)cc1 | x | 1 | x | -4
CC(=O)c1ccc(N2CCN(C(=O)Nc3ccc(F)cc3)CC2)cc1 | -11 | x | u | x
SMILES | TRPV1 PAM | TRPML1 ag | TRPV1 ag | TRPML1 blocker
CC(=O)c1ccc(NC(=O)CSc2nc(-c3ccc(C)cc3)nc3c2c(=O)n(C)c(=O)n3C)cc1 | x | 0 | x | 12
Cc1cc(Cl)ccc1OC(C)C(=O)Nc1ccccc1N1CCOCC1 (centres undefined) | -11 | 1 | 11 | 15
CC(C)(C)c1ccc(/C=N/OCC(=O)NCc2ccc(F)cc2)cc1 | 1 | 3 | 92* | -4
S=C(NCc1ccncc1)Nc1ccc(Cl)cc1Cl | -20 | 0 | 80* | 10
CCN(CC)C1=CC2=CC(=C(C#N)C#N)CCC2CC1 (centres undefined) | 7 | 105* | 0 | u
CCOC(=O)C(=O)Nc1c(C(=O)Nc2cccc(F)c2)oc2ccccc12 | x | 0 | x | -4
CCOC(=O)c1sc2nc(OCc3cccnc3)cc(C)c2c1N | x | -1 | x | x
COCCNC(=O)Cc1ccc(F)cc1 | 8 | 0 | -1 | -5
Cn1c(=O)c2c(nc3sccn32)n(C)c1=O | 88* | 0 | 2 | 14
COc1ccc(C(C)(C)C)cc1NC(=O)c1ccc2ncsc2c1 | -3 | 0 | 23 | 15
Cc1cnc2ccccc2c1C | x | 0 | x | x
CCNc1nc(CC)nc2c1oc1ccccc12 | -20 | 3 | 88* | -10
O=C(OCCF)N1CCN(/[N+]([O-])=N/Oc2ccc([N+](=O)[O-])cc2[N+](=O)[O-])CC1 | x | 1 | x | -6
CC(C)(C)OC(=O)N1CCC(c2c(C(=O)N3CCN(c4ncccn4)CC3)cnn2-c2ccc(F)cc2F)CC1 | x | 1 | x | 23
O=C(Nc1ccc(F)cc1)c1ccc2ncsc2c1 | -19 | 0 | 93* | 6
COCCn1c2nc(=O)n(-c3ccccc3)c(=O)c-2nc2ccccc21 | x | 59* | x | -9
O=C(c1ccnc(Cl)c1)N1CCCC(Nc2ccc(F)cc2)C1 (centres undefined) | -6 | 0 | 10 | -13
O=c1cc2oc3cc(O)c(O)cc3c(-c3ccccc3O)c-2cc1O | 7 | 16 | 17 | 14
CC(C)c1ccc(NC(=O)N2CCC(c3nc4ccccc4o3)CC2)cc1 | -16 | 2 | 97* | -7
Cc1ccccc1CC(=O)NC1CCCCCC1 | -29 | 1 | u | -54*
CCOC(=O)[C@H]1[C@H]2COc3cc(OC)ccc3[C@@H]2N2C(=O)c3ccc(C)cc3NC(=O)[C@@]12C | 5 | 3 | 82* | 35
CCN1CCc2c(sc(NC(=O)c3ccc(S(=O)(=O)N(CC)c4ccccc4)cc3)c2C(N)=O)C1 | 1 | 61* | 28 | -8
COc1cccc2nccc(/C=C/c3ccc(N(C)C)cc3)c12 | x | 26 | x | x
CCOc1ccccc1N(CC(=O)N1CCOCC1)S(=O)(=O)c1ccc(SC)cc1 | -33 | 105* | 8 | -3
Cc1ccc2c(CC(=O)N(Cc3ccc(N(C)C)cc3)Cc3ccco3)coc2c1C | x | 16 | x | -11
COc1ccc(N2CCN(C(c3cccc(OC)c3OC)c3nnnn3C3CCCC3)CC2)cc1 (centres undefined) | 4 | 20 | 7 | -11
O=c1[nH]c2ccccc2nc1/C=C(\O)c1cccs1 | -17 | 79* | u | -17
CSCCNC(=O)c1ccc2nc(C3CCCCC3)oc2c1 | 1 | -1 | 92* | 22
COc1cc2c(C(=O)N3CCOCC3)c(CSc3ccccc3)n(C)c2cc1Br | 102* | 6 | u | 74
CC(C)CCNC(=O)C1CCN(Cc2cccc(OCc3ccccc3)c2)CC1 | 27 | 0 | 92* | -17

Assay outcomes as filed in PubChem.
